Data taken from PubChem BioAssay (NCATS).
Records with an inconclusive call do not appear. Calls of active or inactive are those of the source. The call rests on the fitted dose curve; in most records, active means well fitted curve in the direction sought with a large enough effect; inconclusive means small, poorly fitted or top-dose-only effect, or another doubt; inactive means no such curve, though single readings can be large; an effect the other way counts as inactive or inconclusive.

Assays:
[1] = Cell Viability - LYMP2-017 (AID 972); details: LYMP2-017 lymphoblastoid cell viability; series mostly up to 92.2 µM; further: nearly all actives have a fitted effect of over 55% in size
In short: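 LYMP2-017 human lymphoblastoid cells (2500/well) settled 5 hr at 37 C, then exposed to compound 24 hr at 37 C in complete medium. Viability taken as intracellular ATP by CellTiter-Glo luminescence after 30 min at RT; AC50 from Hill fits.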

[2] = Cell Viability - LYMP2-019 (AID 973); details: LYMP2-019 lymphoblastoid cell line viability; series mostly up to 92.2 µM; further: nearly all actives have a fitted effect of over 55% in size
In short: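 Human lymphoblastoid LYMP2-019 cells (2500/well) preincubated 5 h at 37 C, then treated 24 h at 37 C in complete medium. Viability by CellTiter-Glo ATP luminescence after 30 min at room temperature; AC50 from Hill fits.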

[3] = Cell Viability - LYMP2-021 (AID 974); details: LYMP2-021 lymphoblastoid cells viability; series mostly up to 92.2 µM;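 further: compound exposure lasts 24 hours at 37 °C; nearly all actives have a fitted effect of over 55% in size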
In short: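 Human lymphoblastoid LYMP2-021 cells, 2500/well in complete medium, treated 24 hours at 37 C. Intracellular ATP by CellTiter-Glo luminescence (30 min, RT); AC50 from Hill fits of concentration-response.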

[4] = Cell Viability - LYMP2-023 (AID 975); details: LYMP2-023 lymphoblastoid cell viability; series mostly up to 92.2 µM;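 further: cellular ATP measured by luciferase luminescence as viability proxy; nearly all actives have a fitted effect of over 55% in size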
In short: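 LYMP2-023 human lymphoblastoid cells, 2500/well, preincubated 5 hr at 37 C, then compound-treated 24 hr at 37 C in complete medium. CellTiter-Glo luminescence (ATP) after 30 min at room temperature; AC50 from Hill-equation fits; tetraoctylammonium bromide positive control.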

[5] = Cell Viability - LYMP2-025 (AID 976); details: LYMP2-025 lymphoblastoid cell viability; series mostly up to 92.2 µM
In short: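 Human lymphoblastoid LYMP2-025 cells, 2500/well, exposed 24 h at 37 C in complete medium in 1536-well qHTS. Viability as cellular ATP by CellTiter-Glo luminescence; AC50 from Hill fits of concentration-response data.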

[6] = Cell Viability - LYMP2-002 (AID 977); details: LYMP2-002 lymphoblastoid cell viability, qHTS; series mostly up to 92.2 µM
In short: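 Human lymphoblastoid LYMP2-002 cells, 2500 per well, exposed to compounds for 24 h at 37 C in complete medium; viability read as intracellular ATP by CellTiter-Glo luminescence, AC50 from Hill fits.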

[7] = Cell Viability - LYMP2-006 (AID 978); details: LYMP2-006 lymphoblastoid cell viability, qHTS; series mostly up to 92.2 µM; further: nearly all actives have a fitted effect of over 60% in size
In short: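 Potency values are Hill-fit AC50s for decreases in intracellular ATP (CellTiter-Glo luminescence). LYMP2-006 lymphoblastoid cells, 2500 per well, were exposed to compound in complete culture medium for 24 hr at 37 C.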

[8] = Cell Viability - LYMP2-007 (AID 979); details: LYMP2-007 lymphoblastoid cell viability; series mostly up to 92.2 µM;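 further: cells exposed to compound for 24 h before reading; nearly all actives have a fitted effect of over 60% in size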
In short: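 Human lymphoblastoid LYMP2-007 cells (2500/well) preincubated 5 h at 37 C, then treated 24 h at 37 C in complete medium. Viability by CellTiter-Glo ATP luminescence after 30 min at room temperature; AC50 from Hill fits.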

[9] = Cell Viability - LYMP2-008 (AID 980); details: LYMP2-008 lymphoblastoid cell viability, qHTS; series mostly up to 92.2 µM; further: nearly all actives have a fitted effect of over 60% in size
In short: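 LYMP2-008 lymphoblastoid cells (2500/well) plated 5 h, then treated 24 h at 37 C in complete medium. Viability read as intracellular ATP by CellTiter-Glo luminescence after 30 min at room temperature; AC50 from Hill fits.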

[10] = Cell Viability - LYMP2-010 (AID 981); details: LYMP2-010 lymphoblastoid cell viability, qHTS; series mostly up to 92.2 µM; further: nearly all actives have a fitted effect of over 55% in size
In short: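 Human lymphoblastoid LYMP2-010 cells (2500/well) treated 24 h at 37 C in complete medium; viability read as intracellular ATP by CellTiter-Glo luminescence. AC50 from Hill fits of concentration-response data; tetraoctylammonium bromide positive control.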

[11] = Cell Viability - LYMP2-012 (AID 982); details: LYMP2-012 lymphoblastoid cell viability qHTS; series mostly up to 92.2 µM
[12] = Cell Viability - LYMP2-014 (AID 983); details: LYMP2-014 lymphoblastoid cells, viability qHTS; series mostly up to 92.2 µM; further: nearly all actives have a fitted effect of over 50% in size
In short: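 LYMP2-014 human lymphoblastoid cells, 2500/well, treated 24 h at 37 C in complete medium; viability by CellTiter-Glo ATP luminescence after 30 min at room temperature. AC50 from Hill fits of qHTS concentration-response; tetraoctylammonium bromide positive control.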

[13] = Cell Viability - LYMP2-016 (AID 984); details: LYMP2-016 lymphoblastoid cell viability, qHTS; series mostly up to 92.2 µM; further: nearly all actives have a fitted effect of over 55% in size
In short: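 Cytotoxicity was scored by luminescent ATP content (CellTiter-Glo) after 24 h compound exposure at 37 C of a human lymphoblastoid line at 2500 cells/well. Concentration-response data were fitted to the Hill equation for AC50.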

[14] = Cell Viability - LYMP2-018 (AID 985); details: LYMP2-018 lymphoblastoid cells, viability (qHTS); series mostly up to 92.2 µM;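 further: compound exposure lasted 24 hr at 37 °C; nearly all actives have a fitted effect of over 50% in size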
In short: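 Human lymphoblastoid LYMP2-018 cells, 2500/well, settled 5 hr at 37 C then exposed to compound 24 hr at 37 C; intracellular ATP measured by CellTiter-Glo luminescence. AC50 from Hill-equation concentration-response fits.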

[15] = Cell Viability - LYMP2-020 (AID 986); details: series mostly up to 92.2 µM; further: nearly all actives have a fitted effect of over 55% in size
In short: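 Human lymphoblastoid LYMP2-020 cells (2500/well) preincubated 5 h at 37 C, then treated 24 h at 37 C. Viability measured as intracellular ATP by CellTiter-Glo luminescence after 30 min at room temperature; AC50 from Hill fits.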

[16] = Cell Viability - LYMP2-022 (AID 987); details: LYMP2-022 lymphoblastoid cell viability; series mostly up to 92.2 µM; further: nearly all actives have a fitted effect of over 55% in size
In short: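 LYMP2-022 lymphoblastoid cells (2500/well, complete medium) were treated with compounds for 24 hours at 37 C; intracellular ATP was then read by CellTiter-Glo luminescence after 30 min at room temperature. AC50 values were derived from Hill-equation fits.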

[17] = Cell Viability - LYMP2-024 (AID 988); details: LYMP2-024 lymphoblastoid cell viability; series mostly up to 92.2 µM; further: nearly all actives have a fitted effect of over 60% in size
In short: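 Human lymphoblastoid LYMP2-024 cells (2500/well) rested 5 hr, then treated with compound for 24 hr at 37 C in complete medium. Viability was measured as intracellular ATP by CellTiter-Glo luminescence. AC50 values came from Hill-equation fits.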

[18] = Cell Viability - LYMP2-026 (AID 989); details: LYMP2-026 lymphoblastoid cell viability, qHTS; series mostly up to 92.2 µM; further: nearly all actives have a fitted effect of over 50% in size
In short: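 Human lymphoblastoid LYMP2-026 cells, 2500/well, exposed to compound 24 h at 37 C in complete medium. Viability as intracellular ATP by CellTiter-Glo luminescence; AC50 from Hill fits of qHTS concentration-response.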

[19] = Cell Viability - LYMP1-002 - Assay at 24 hr (AID 993); details: LYMP1-002 lymphoblastoid cells viability; series mostly up to 92.2 µM
In short: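 Human lymphoblastoid LYMP1-002 cells (2500/well) treated 24 h at 37 °C; viability as intracellular ATP by CellTiter-Glo luminescence. Tetraoctylammonium bromide as positive control; AC50 from Hill-equation fits of qHTS concentration-response.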

[20] = biological target: Alpha-galactosidase A (Homo sapiens) (UniProt P06280); test: Counterscreen for Glucocerebrosidase Inhibitors: qHTS Assay for Human alpha-Galactosidase at pH 4.5 (AID 992); details: purified enzyme, fluorogenic substrate; series mostly up to 76.9 µM
In short: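 Quantitative HTS: compounds tested from 0.7 nM up to 77 uM against 2 nM enzyme with 80 uM 4-MU alpha-D-galactopyranoside. The 20 min room-temperature reaction is stopped with 1M NaOH/1M glycine, pH 10.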

Measured: outcome

Alpha-galactosidase A (Homo sapiens), sequence (P06280 whole entry, looked up): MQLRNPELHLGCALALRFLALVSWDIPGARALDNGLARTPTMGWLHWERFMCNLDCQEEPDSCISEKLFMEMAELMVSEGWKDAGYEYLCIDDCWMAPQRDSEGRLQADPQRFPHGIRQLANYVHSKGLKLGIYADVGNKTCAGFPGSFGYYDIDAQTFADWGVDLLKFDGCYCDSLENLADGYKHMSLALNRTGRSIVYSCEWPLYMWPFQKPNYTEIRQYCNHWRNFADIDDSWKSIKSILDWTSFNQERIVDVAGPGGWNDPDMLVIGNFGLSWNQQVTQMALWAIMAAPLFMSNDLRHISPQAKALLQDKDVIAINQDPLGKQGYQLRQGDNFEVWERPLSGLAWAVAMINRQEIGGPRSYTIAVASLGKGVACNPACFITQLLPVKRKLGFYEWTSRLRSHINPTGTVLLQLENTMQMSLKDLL

Cc1cc(O)c2c(c1)C(=O)c1cccc(O)c1C2=O
not listed: [20]
inactive: all other assays above

COc1ccc2c(c1OC)C(=O)OC2[C@H]1c2c(cc3c(c2OC)OCO3)CCN1C (stereo not given in full)
inactive: [20]
